Records with an inconclusive call do not appear. Entries that show only a call come without a potency. Values without a mark were called inactive. The source made the active and inactive calls. Calls come from the whole dose curve; as a rule, active = well fitted curve in the direction sought with a large enough effect; inconclusive = small, poorly fitted or top-dose-only effect, or another doubt; inactive = no such curve, though single readings can be large; an effect the other way counts as inactive or inconclusive.
Test: P-glycoprotein substrates identified in KB-3-1 adenocarcinoma cell line, qHTS therapeutic library screen (AID 1346986); note: nearly all actives have a fitted effect of over 60% in size
Settings: KB-3-1 parental cells viability, CellTiter-Glo, 72 h; series mostly up to 44.5 µM
Procedure, shortened: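 KB-3-1 parental and colchicine-selected P-gp-overexpressing KB-8-5-11 cells (colchicine omitted during assay), 500 cells/well, dosed in dose-response for 72 h at 37 °C; CellTiter-Glo luminescence. Cytotoxic: curve class -1.1 to -2.4, max response >50%, AC50 < 10 uM.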

Structure (SMILES) | Potency
O=C(NCC(O)CO)c1ccncc1Nc1ccc(I)cc1F (configuration not stated) | inactive
C/C(=C\CCC(C)CCO)C(=O)OC1(C)CCC2C(C(=O)O)=COC(OC3OC(CO)C(O)C(O)C3O)C21 (configuration not stated) | inactive
CC(=O)O[C@@H]1[C@@H](CO)O[C@@](CO)(O[C@H]2O[C@H](COC(=O)/C=C/c3ccccc3)[C@@H](O)[C@H](O)[C@H]2O)[C@H]1O | inactive

Test: P-glycoprotein substrates identified in KB-8-5-11 adenocarcinoma cell line, qHTS therapeutic library screen (AID 1346987); note: nearly all actives have a fitted effect of over 65% in size; note: potency is the fitted concentration of half-maximal effect
Settings: KB-8-5-11 (P-gp overexpressing) viability, CellTiter-Glo, 72 h; series mostly up to 44.5 µM
Procedure, shortened: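 KB-8-5-11, a colchicine-selected P-gp-overexpressing KB-3-1 subline, was grown without colchicine for the assay. Cells were seeded at 500 cells/well, dosed in concentration-response and incubated 72 h at 37 degree C, 5% CO2. Viability was read by CellTiter-Glo luminescence.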

Structure (SMILES) | activity change, negative = cytotoxicity | Potency | outcome
CC(=O)O[C@@H]1[C@H](O)[C@@H](O[C@@H]2O[C@@H](C)[C@H](O[C@@H]3OC[C@@H](O)[C@H](O[C@@H]4OC[C@@H](O)[C@H](O)[C@H]4O)[C@H]3O)[C@@H](O[C@@H]3O[C@H](CO)[C@@H](O)[C@H](O)[C@H]3O)[C@H]2O)[C@H](OC(=O)[C@]23CCC(C)(C)C[C@H]2C2=CCC4[C@@]5(C)CC[C@H](O[C@@H]6O[C@H](C(=O)O)[C@@H](O)[C@H](O[C@@H]7OC[C@@H](O)[C@H](O)[C@H]7O)[C@H]6O[C@@H]6O[C@H](CO)[C@H](O)[C@H](O)[C@H]6O)[C@@](C)(C=O)C5CC[C@@]4(C)[C@]2(C)CC3)O[C@@H]1C (some centres not stated) | 9.26% [at 5.11 µM] | – | –
OCCc1ccc(O[C@@H]2O[C@H](CO)[C@@H](O)[C@H](O)[C@H]2O)cc1 | – | inactive | –
C=C[C@]1(C)C=C2CCC3C(C)(CCC[C@@]3(C)C(=O)O)C2CC1 (some centres not stated) | – | inactive | –
CC[C@]12C=CCN3CC[C@@]4(c5cc([C@@]6(C(=O)OC)C[C@H]7C[C@@H](C(C)(F)F)CN(Cc8c6[nH]c6ccccc86)C7)c(OC)cc5N(C)[C@H]4[C@@](O)(C(=O)OC)[C@@H]1OC(C)=O)[C@@H]32 | – | 5.44 µM (active) | –
C=C1C[C@@]23CCC4[C@@](C)(CCC[C@@]4(C)C(=O)OC)C2CC[C@@H]1C3 (some centres not stated) | – | inactive | –
COc1ccc(-c2c(-c3cc(C(=O)O)ccn3)ncn2C)cc1 | – | inactive | –
Cc1cc(Nc2ccc(NC(=O)c3ccc(Nc4ccnc5ccccc45)cc3)cc2)nc(N)n1 | – | inactive | –
O=C(NCC(O)CO)c1ccncc1Nc1ccc(I)cc1F (configuration not stated) | – | inactive | –
CCOc1cc2ncc(C#N)c(Nc3ccc(F)c(Cl)c3)c2cc1NC(=O)/C=C/CN(C)C | – | 3.26 µM (active) | –
COc1ccc2c(OC)c3ccoc3nc2c1OC | – | inactive | –
CC1OC(OC2C(CO)OC(OCC3OC(OC(=O)C45CCC(C)(C)CC4C4=CCC6C7(C)CCC(OC8OC(CO)C(O)C(OC9OC(CO)C(O)C(O)C9O)C8O)C(C)(C)C7CCC6(C)C4(C)CC5)C(O)C(O)C3O)C(O)C2O)C(O)C(O)C1OC1OC(CO)C(O)C(O)C1O (configuration not stated) | 9.79% [at 9.29 µM] | – | –
NC(=O)c1cnc(NCCc2ccc(O)c(Cl)c2)nc1NCc1ccccc1 | – | 10.3 µM (active) | –
CC1CC[C@]2(C(=O)O)CC[C@]3(C(=O)O)C(=CCC4[C@@]5(C)CC[C@H](O[C@@H]6O[C@H](CO)[C@@H](O)[C@H](O)[C@H]6O)C(C)(C)C5CC[C@]43C)C2C1C (some centres not stated) | – | inactive | –
CC1=CC(=O)[C@H]2C(C)(C)CCC[C@]2(C)[C@@]1(O)CO | – | inactive | –
C[C@@H]1C[C@@H]([C@@H](O)C(C)(C)O)O[C@H]2C[C@@]3(C)C(=C12)C[C@H](O)[C@H]1[C@@]2(C)CCC(=O)C(C)(C)C2CC[C@@]13C (some centres not stated) | – | inactive | –
C=C1C(O)C(O)C2(CC3C(C)=CCC4C(C)(CO)CCCC34C)OC2C1O (configuration not stated) | – | inactive | –
C[C@@H]1CC[C@]2(C(=O)OC3OC(CO)C(O)C(O)C3O)CC[C@]3(C)C(=CCC4[C@@]5(C)CC[C@H](O)[C@](C)(C(=O)O)C5CC[C@]43C)C2[C@]1(C)O (some centres not stated) | – | inactive | –
CC1=C(CCC(C)O[C@@H]2O[C@H](CO)[C@@H](O)[C@H](O)[C@H]2O)C(C)(C)CCC1=O (some centres not stated) | – | inactive | –
CCN(CC)CCN(Cc1ccc(-c2ccc(C(F)(F)F)cc2)cc1)C(=O)Cn1c(SCc2ccc(F)cc2)nc(=O)c2c1CCC2 | – | 18.4 µM (active) | –
COc1ccccc1NC(=O)OCC1CCN(C(=O)OC(C)(C)C)CC1 | – | inactive | –

Structure (SMILES) | activity change, negative = cytotoxicity | Potency | outcome
C(#Cc1nc2ncccc2nc1OCCN1CCCC1)c1ccccc1 | – | 6.51 µM (active) | –
Cc1cc(C(=O)N2CCCCc3ccccc32)ccc1CNC(=O)N1CCC[C@H]1C(=O)N(C)C | – | inactive | –
O=C(Cc1ccc(-c2ccccc2)cc1)NC1CCC1 | – | inactive | –
CC(=O)O[C@@H]1[C@H](O[C@@H]2O[C@@H](CO)[C@H](O)[C@H]2O)[C@@H](O[C@@H]2O[C@@H](C)[C@H](O[C@@H]3OC[C@@H](O)[C@H](O)[C@H]3O)[C@@H](O)[C@H]2O)[C@H](OC(=O)[C@]23CCC(C)(C)C[C@H]2C2=CCC4[C@@]5(C)CC[C@H](O[C@@H]6O[C@H](C(=O)O)[C@@H](O)[C@H](O)[C@H]6O[C@@H]6O[C@H](CO)[C@H](O)[C@H](O)[C@H]6O)[C@@](C)(C=O)C5CC[C@@]4(C)[C@]2(C)CC3)O[C@@H]1C (some centres not stated) | – | – | inactive [at 9.29 µM]
C/C(=C\CCC(C)CCO)C(=O)OC1(C)CCC2C(C(=O)O)=COC(OC3OC(CO)C(O)C(O)C3O)C21 (configuration not stated) | – | inactive | –
CCc1cccc(CC)c1NC(=O)c1nn(C)c2c1CCc1cnc(Nc3ccc(C(=O)NC4CCN(C)CC4)cc3OC(F)(F)F)nc1-2 | – | 3.55 µM (active) | –
COc1cc(Br)c(Nc2nc(-c3c(C)nc4ncccn34)cs2)c(Br)c1 | – | 2.31 µM (active) | –
OC[C@H]1O[C@@H](O[C@H]2[C@H](OCCc3ccccc3)O[C@H](CO)[C@@H](O)[C@@H]2O)[C@H](O)[C@@H](O)[C@@H]1O | – | inactive | –
COC(=O)c1ccccc1O[C@@H]1O[C@H](CO)[C@@H](O)[C@H](O)[C@H]1O[C@@H]1O[C@@H](C)[C@H](O)[C@@H](O)[C@H]1O | – | inactive | –
C=CCC1=C[C@]2(OC)[C@H](C)[C@@H](c3ccc(O)c(OC)c3)O[C@]2(OC)CC1=O | – | inactive | –
CC(C)CNCc1ccc(-c2ccccc2S(=O)(=O)N2CCCC2)cc1 | – | inactive | –
Cc1cc(Nc2cc(N3CCN(C)CC3)nc(/C=C/c3ccccc3)n2)n[nH]1 | – | 7.31 µM (active) | –
C[S+](CC[C@H](N)C(=O)[O-])C[C@H]1O[C@@H](n2cnc3c(N)ncnc32)[C@H](O)[C@@H]1O (some centres not stated) | – | inactive | –
Cn1nnc(-c2ccc(-c3ccc(N4C[C@H](CO)OC4=O)cc3F)cn2)n1 | – | inactive | –
CON(C)C(=O)[C@H](O)[C@H](Cc1ccccc1)NC(=O)c1cc2cc(Cl)ccc2[nH]1 | – | inactive | –
CC(=O)O[C@@H]1[C@@H](CO)O[C@@](CO)(O[C@H]2O[C@H](COC(=O)/C=C/c3ccccc3)[C@@H](O)[C@H](O)[C@H]2O)[C@H]1O | – | inactive | –
NC1CCC(Nc2cc(-c3cccc(NCc4cccc(F)c4)n3)c(Cl)cn2)CC1 (configuration not stated) | – | 1.16 µM (active) | –
O=C(/C=C\n1cnc(-c2cc(C(F)(F)F)cc(C(F)(F)F)c2)n1)N1CC(F)(F)C1 | – | 0.461 µM (active) | –
CC(C)(O)CC(CO)NC(=O)CC(O)CC(=O)Cc1ccccc1 (configuration not stated) | – | inactive | –
